# Data published in PubChem BioAssay (NCATS).
# Inconclusive results are not listed. Entries that show only a call come without a potency. Active and inactive are the calls of the source. Unless noted, calls follow the shape of the dose curve; as a rule, active = well fitted curve in the direction sought with a large enough effect; inconclusive = small, poorly fitted or top-dose-only effect, or another doubt; inactive = no such curve, though single readings can be large; an effect the other way counts as inactive or inconclusive.
# Experiments:
# [1] = molecular target: Lysosomal acid glucosylceramidase (Homo sapiens) (UniProt P04062); test: Glucocerebrosidase-p2 (AID 348; in the data active = potency below about 10 µM; also: potency is read from the fitted curve at half-maximal effect); conditions: purified GBA, blue fluorogenic substrate, 40 min
# How it was run: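 Normal human glucocerebrosidase (0.2 nM) with blue fluorogenic substrate (80 uM final) in citrate/phosphate pH 5.9 with 10mM sodium taurocholate, 0.01% tween-20; 40 min RT, NaOH/glycine stop; fluorescence Ex 365/Em 440; AC50 from a titration from 0.6 nM upwards.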
# [2] = AP1 Signaling Pathway (AID 357; active = well fitted curve in either direction with a large enough effect, not every such curve was filed as active); conditions: ME-180 AP-1-bla reporter, EGF-induced, beta-lactamase ratio, 5 h; at 7.69 µM (top of the series) unless noted
# How it was run: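 Modulation of EGF-driven AP-1 transcription was assessed with a beta-lactamase reporter in ME-180 cells. Compound and EC50 EGF were co-incubated 5 hours at 37 °C before 2.5-hour CCF4 loading at room temperature and dual-emission reading.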
# [3] = molecular target: Glucocorticoid receptor (Homo sapiens) (UniProt P04150); test: GR-GFP Redistribution (AID 450;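 active = compounds whose dose series gives a full or clear partial fitted curve of increased nuclear translocation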; also: potency is read from the fitted curve at half-maximal effect); conditions: U2OS GR-GFP nuclear translocation, laser cytometry, 2 h
# [4] = molecular target: Glucocorticoid receptor (Homo sapiens) (UniProt P04150); test: GR-EFC Redistribution (AID 451; calls by dose curve; also: potency is read from the fitted curve at half-maximal effect); conditions: CHO-K1 GR-EFC translocation, beta-gal luminescence, 2 h
# How it was run: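 CHO-K1 cells expressing nuclear EA and GR-ED fragments of b-gal; compounds titrated up to 46 uM final, 2 h at 37 C. GR nuclear translocation read as complemented b-gal luminescence after 1 h RT detection.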
# [5] = molecular target: Mitogen-activated protein kinase 10 (Mus musculus) (UniProt Q61831); test: JNK3 AlphaScreen Assay (AID 530; active = well fitted curve in either direction with a large enough effect, not every such curve was filed as active;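 also: kinase came from lysate of stimulated human HepG2 cells; signal reports phosphorylation of biotinylated GST-cJun 1-79 at Ser73 with 10 µM ATP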); conditions: JNK3 lysate, c-Jun phosphorylation; series mostly up to 57.1 µM
# How it was run: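 Activity was read by AlphaScreen after JNK3-containing HepG2 lysate (cytokine pre-activated) phosphorylated biotinylated GST-cJun with 10 uM ATP at room temperature. Phospho-Ser73 cJun antibody with Protein-A acceptor beads provided detection.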
# [6] = molecular target: Dual specificity protein kinase CLK4 (Homo sapiens) (UniProt Q9HAZ1); test: qHTS Assay for Inhibitors of CDC-like Kinase 4 (ADP-FP Assay) (AID 1795); conditions: Transcreener ADP fluorescence polarization; series mostly up to 50 µM;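 also: recombinant human CLK4 phosphorylating RS repeat peptide at 1 µM ATP; nearly all actives have a fitted effect of over 60% in size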
# How it was run: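 Kinase activity was measured as ADP production using Transcreener orange tracer (4 nM) and ADP antibody (1 ug/mL) fluorescence polarization, with ADP calculated from a calibration curve. The 1 h reaction contained 6.25 nM Clk4, 1 uM ATP and 100 uM RS peptide at pH 7.5 with Mg2+.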
# [7] = molecular target: Ubiquitin carboxyl-terminal hydrolase 1 (Homo sapiens) (UniProt O94782); test: Inhibitors of USP1/UAF1: Pilot qHTS (AID 504865); conditions: purified USP1/UAF1, Ub-rhodamine cleavage fluorescence; series mostly up to 54.9 µM;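 also: rhodamine fluorescence freed from ubiquitin-rhodamine substrate followed over time; top concentration of the series differs between compounds; nearly all actives have a fitted effect of over 35% in size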
# How it was run: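 Deubiquitinase activity followed as kinetic rhodamine fluorescence release from 150 nM Ub-Rho. 1 nM USP1/UAF1 with compound, after 15 min room-temperature preincubation, in HEPES pH 7.8 buffer containing TCEP, EDTA, BSA and Tween-20.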
# [8] = molecular target: Glutathione peroxidase 1 (Homo sapiens) (UniProt P07203); test: Primary qHTS Assay for Inhibitors of Recombinant Selenoprotein Glutathione Peroxidase 1 (GPX1) (AID 1845191); conditions: recombinant GPX1, GR-coupled NADPH fluorescence, 15 min; series mostly up to 48.8 µM; also: nearly all actives have a fitted effect of over 65% in size
# How it was run: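 GR-coupled readout: NADPH consumption tracked by fluorescence, ex 340/em 450 nm, at t=0 and after 15 min at RT. Final mix 10 nM GPX1, 1 mM GSH, 0.5 mM CHP, 0.5 mM NADPH, 100 nM GR, 0.01% BSA, following 30 min enzyme–compound preincubation.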
# [9] = molecular target: Cytochrome P450 1A2 (Homo sapiens) (UniProt P05177); test: p450-cyp1a2 (AID 410; calls by dose curve; also: potency is read from the fitted curve at half-maximal effect); conditions: recombinant CYP1A2, luciferin-ME demethylation, luminescence; series mostly up to 57 µM
# How it was run: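 Luminescent demethylation readout: Luciferin-ME (100uM, equal to Km) turned over by 20nM CYP1A2 for 60 min at room temperature after NADPH regeneration addition, following 10 min compound preincubation. Normalization used 57 uM furafylline as full inhibition.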
# [10] = NFAT Signaling Pathway (AID 444; active = well fitted curve in either direction with a large enough effect, not every such curve was filed as active;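 also: carbachol stimulus at about its EC50 of 1 µM final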); conditions: Jurkat NFAT-bla M1, carbachol, beta-lactamase ratio, 5 h; at 7.69 µM (top of the series) unless noted
# How it was run: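 Jurkat cells with NFAT-driven β-lactamase reporter and co-expressed M1 receptor, stimulated with carbachol (final 1 uM, ~EC50), compound titration, 5 h at 37 °C. CCF4 loaded 1 h at RT; 460/530 nm ratio gave %activity and AC50.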
# [11] = Stat Signaling Pathway (AID 446; active = well fitted curve in either direction with a large enough effect, not every such curve was filed as active;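 also: ME-180 cervical cancer cells given 40 pM IL-6 alongside compound; SIE-controlled beta-lactamase reporter measured as 460/530 nm FRET emission ratio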); conditions: ME-180 (cervical carcinoma) SIE beta-lactamase reporter, IL-6 stimulated, 5 h; series mostly up to 7.69 µM
# How it was run: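 Emission at 460 and 530 nm (excitation 405 nm) reports SIE-controlled beta-lactamase in ME-180 cells. Cells received compound with 40 pM IL-6 for 5 hrs at 37 C; data scaled between 300 pM IL-6 and 125 nM JAK-inhibitor controls.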
# [12] = molecular target: Cytochrome P450 3A4 (Homo sapiens) (UniProt P08684); test: qHTS Assay for Activators of Cytochrome P450 3A4 (AID 885); conditions: recombinant CYP3A4, Luciferin-PPXE luminescence, 60 min; series mostly up to 57.1 µM; also: nearly all actives have a fitted effect of over 65% in size
# How it was run: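 Activators are scored by enhanced luminescence from CYP3A4 conversion of luciferin-PPXE (25uM, equal to KM) to luciferin, after 60 min at RT with an NADPH-regenerating system.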
# [13] = molecular target: Cytochrome P450 2D6 (Homo sapiens) (UniProt P10635); test: qHTS Assay for Inhibitors and Substrates of Cytochrome P450 2D6 (AID 891); conditions: recombinant CYP2D6, luciferin-ME EGE luminescence; series mostly up to 57.1 µM; also: potency is read from the fitted curve at half-maximal effect; nearly all actives have a fitted effect of over 60% in size
# How it was run: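 Luminescent read-out of luciferin formed by 5 nM human CYP2D6 demethylating 30 uM Luciferin-ME EGE (Km level) over 60 min at room temperature after NADPH regeneration addition. Data normalized to full inhibition by 1.43 uM quinidine.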
# [14] = molecular target: Cytochrome P450 2C19 (Homo sapiens) (UniProt P33261); test: qHTS Assay for Inhibitors and Substrates of Cytochrome P450 2C19 (AID 899); conditions: recombinant CYP2C19, luciferin-H EGE luminescence; series mostly up to 57.1 µM; also: potency is read from the fitted curve at half-maximal effect; nearly all actives have a fitted effect of over 60% in size
# How it was run: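 Luminescent read-out of luciferin formed from Luciferin-H EGE (10uM, equal to KM). Enzyme 5nM in 50mM KPO4; compound added, 10 min at 37C, then NADPH regenerating system for 60 min at 37C. Full inhibition defined by 57uM ketoconazole.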
# Sequence of Glucocorticoid receptor (Homo sapiens) (P04150 whole entry, looked up, the tested form may be a part): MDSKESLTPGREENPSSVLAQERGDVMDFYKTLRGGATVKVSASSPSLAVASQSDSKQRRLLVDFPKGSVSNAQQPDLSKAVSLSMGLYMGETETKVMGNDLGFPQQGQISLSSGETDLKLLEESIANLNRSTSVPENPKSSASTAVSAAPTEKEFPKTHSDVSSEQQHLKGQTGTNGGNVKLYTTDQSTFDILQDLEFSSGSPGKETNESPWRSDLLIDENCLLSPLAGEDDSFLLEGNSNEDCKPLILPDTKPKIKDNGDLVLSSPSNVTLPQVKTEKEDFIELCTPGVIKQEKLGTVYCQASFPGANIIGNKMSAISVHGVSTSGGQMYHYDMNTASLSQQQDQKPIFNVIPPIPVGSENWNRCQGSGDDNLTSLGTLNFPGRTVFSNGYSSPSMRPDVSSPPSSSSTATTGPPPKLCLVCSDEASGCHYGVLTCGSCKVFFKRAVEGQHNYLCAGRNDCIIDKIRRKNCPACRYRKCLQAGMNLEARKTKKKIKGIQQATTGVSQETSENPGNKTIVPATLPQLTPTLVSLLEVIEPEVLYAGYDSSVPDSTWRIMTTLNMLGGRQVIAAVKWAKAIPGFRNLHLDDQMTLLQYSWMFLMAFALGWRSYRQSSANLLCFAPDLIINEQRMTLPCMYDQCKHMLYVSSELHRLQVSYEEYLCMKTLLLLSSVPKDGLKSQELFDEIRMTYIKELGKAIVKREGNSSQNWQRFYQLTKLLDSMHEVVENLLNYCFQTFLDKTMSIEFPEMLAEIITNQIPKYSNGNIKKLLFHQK
# Sequence of Glutathione peroxidase 1 (Homo sapiens) (P07203 whole entry, looked up): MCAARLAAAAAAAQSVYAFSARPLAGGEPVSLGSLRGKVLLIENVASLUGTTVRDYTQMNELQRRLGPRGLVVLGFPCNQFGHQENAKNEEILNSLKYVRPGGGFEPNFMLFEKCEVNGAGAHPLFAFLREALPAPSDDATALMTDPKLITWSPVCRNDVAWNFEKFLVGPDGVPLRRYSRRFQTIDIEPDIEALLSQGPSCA
# Sequence of Ubiquitin carboxyl-terminal hydrolase 1 (Homo sapiens) (O94782 whole entry, looked up): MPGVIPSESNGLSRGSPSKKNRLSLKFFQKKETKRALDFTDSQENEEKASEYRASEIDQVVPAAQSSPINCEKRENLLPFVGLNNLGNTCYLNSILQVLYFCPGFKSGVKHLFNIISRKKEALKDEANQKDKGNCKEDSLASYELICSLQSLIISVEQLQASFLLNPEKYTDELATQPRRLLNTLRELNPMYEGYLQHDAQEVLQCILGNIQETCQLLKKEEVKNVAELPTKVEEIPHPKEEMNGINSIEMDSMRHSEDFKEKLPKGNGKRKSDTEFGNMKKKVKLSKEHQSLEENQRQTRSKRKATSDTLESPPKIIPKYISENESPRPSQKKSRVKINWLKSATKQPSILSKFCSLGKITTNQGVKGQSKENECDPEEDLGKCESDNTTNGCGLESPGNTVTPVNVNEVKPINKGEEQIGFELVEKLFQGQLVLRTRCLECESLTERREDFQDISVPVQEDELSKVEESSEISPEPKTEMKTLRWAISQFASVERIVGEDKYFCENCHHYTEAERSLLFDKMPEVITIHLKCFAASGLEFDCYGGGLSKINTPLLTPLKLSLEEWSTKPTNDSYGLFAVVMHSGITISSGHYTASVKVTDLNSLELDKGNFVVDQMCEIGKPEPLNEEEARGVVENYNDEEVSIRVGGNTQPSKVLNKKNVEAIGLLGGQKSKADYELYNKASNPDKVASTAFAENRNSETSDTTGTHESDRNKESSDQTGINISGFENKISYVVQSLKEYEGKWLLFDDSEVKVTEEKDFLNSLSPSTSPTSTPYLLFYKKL
# Sequence of Dual specificity protein kinase CLK4 (Homo sapiens) (Q9HAZ1 whole entry, looked up): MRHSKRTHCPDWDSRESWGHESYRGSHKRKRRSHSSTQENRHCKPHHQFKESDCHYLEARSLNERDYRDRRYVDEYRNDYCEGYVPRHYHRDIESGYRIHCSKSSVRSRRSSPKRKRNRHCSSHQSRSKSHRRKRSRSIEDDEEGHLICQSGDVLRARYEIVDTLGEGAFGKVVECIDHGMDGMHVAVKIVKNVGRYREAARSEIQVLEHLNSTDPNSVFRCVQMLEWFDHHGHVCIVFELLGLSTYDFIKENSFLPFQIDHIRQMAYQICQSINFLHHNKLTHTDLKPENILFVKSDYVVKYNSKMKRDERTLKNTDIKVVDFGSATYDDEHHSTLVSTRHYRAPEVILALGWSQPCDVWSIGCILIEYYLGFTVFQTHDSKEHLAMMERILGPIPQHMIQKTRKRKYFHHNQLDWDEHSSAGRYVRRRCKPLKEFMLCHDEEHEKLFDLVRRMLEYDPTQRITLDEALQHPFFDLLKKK
# Sequence of Cytochrome P450 1A2 (Homo sapiens) (P05177 whole entry, looked up): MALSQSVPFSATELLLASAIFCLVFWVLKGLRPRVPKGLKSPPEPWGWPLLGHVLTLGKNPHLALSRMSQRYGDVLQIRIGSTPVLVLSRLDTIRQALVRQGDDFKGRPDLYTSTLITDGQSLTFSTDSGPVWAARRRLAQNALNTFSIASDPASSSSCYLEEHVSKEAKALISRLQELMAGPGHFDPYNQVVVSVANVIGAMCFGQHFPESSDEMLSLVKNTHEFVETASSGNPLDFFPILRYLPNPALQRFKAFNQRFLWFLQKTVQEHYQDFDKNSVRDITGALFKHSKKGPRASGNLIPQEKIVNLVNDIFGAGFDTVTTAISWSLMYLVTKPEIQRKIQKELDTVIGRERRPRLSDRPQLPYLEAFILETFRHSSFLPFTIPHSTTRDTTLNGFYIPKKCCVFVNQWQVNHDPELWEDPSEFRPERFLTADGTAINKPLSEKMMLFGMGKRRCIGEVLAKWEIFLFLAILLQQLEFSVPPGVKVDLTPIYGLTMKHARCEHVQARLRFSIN
# Sequence of Cytochrome P450 2C19 (Homo sapiens) (P33261 whole entry, looked up): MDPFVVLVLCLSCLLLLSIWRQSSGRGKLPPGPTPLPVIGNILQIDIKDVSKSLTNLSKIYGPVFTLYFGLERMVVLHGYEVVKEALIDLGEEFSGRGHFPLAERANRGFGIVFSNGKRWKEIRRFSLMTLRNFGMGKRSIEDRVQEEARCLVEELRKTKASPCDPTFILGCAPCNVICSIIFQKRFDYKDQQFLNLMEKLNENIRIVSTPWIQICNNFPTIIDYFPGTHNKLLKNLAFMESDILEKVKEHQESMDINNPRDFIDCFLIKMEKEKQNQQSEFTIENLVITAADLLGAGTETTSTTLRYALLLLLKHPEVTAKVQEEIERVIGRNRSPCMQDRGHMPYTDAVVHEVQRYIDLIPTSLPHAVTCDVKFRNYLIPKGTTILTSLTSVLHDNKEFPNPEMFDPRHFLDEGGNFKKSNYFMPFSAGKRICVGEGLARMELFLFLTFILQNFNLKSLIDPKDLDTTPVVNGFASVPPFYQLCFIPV
# Sequence of Cytochrome P450 3A4 (Homo sapiens) (P08684 whole entry, looked up): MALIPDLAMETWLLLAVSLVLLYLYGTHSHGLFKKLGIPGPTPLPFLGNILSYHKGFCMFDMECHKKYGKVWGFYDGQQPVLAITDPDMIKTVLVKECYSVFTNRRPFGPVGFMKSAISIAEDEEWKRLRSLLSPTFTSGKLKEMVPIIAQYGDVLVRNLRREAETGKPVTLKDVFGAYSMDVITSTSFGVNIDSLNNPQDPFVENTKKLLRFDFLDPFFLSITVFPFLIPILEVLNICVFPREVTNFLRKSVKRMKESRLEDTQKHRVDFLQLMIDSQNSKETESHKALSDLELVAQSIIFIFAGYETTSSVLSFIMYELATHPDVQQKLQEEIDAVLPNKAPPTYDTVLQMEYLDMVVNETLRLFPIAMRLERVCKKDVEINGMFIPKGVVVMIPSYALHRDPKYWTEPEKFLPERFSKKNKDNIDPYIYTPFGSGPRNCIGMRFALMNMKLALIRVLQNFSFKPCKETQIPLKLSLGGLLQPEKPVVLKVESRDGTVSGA
# Sequence of Lysosomal acid glucosylceramidase (Homo sapiens) (P04062 whole entry, looked up): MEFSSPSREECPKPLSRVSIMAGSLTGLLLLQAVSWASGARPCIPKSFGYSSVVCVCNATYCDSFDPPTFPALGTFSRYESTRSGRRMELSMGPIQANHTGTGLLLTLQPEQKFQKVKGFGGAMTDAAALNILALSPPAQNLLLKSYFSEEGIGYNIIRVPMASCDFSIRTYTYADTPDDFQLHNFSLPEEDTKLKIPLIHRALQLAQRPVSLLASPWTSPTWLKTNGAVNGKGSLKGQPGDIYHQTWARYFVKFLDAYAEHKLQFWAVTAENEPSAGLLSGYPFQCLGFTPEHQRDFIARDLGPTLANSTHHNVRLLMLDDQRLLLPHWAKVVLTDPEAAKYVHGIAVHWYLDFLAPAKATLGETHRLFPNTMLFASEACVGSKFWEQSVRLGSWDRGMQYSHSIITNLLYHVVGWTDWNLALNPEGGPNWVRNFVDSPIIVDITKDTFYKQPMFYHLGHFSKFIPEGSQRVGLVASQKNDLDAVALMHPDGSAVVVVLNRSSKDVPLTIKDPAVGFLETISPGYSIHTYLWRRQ
# Sequence of Cytochrome P450 2D6 (Homo sapiens) (P10635 whole entry, looked up): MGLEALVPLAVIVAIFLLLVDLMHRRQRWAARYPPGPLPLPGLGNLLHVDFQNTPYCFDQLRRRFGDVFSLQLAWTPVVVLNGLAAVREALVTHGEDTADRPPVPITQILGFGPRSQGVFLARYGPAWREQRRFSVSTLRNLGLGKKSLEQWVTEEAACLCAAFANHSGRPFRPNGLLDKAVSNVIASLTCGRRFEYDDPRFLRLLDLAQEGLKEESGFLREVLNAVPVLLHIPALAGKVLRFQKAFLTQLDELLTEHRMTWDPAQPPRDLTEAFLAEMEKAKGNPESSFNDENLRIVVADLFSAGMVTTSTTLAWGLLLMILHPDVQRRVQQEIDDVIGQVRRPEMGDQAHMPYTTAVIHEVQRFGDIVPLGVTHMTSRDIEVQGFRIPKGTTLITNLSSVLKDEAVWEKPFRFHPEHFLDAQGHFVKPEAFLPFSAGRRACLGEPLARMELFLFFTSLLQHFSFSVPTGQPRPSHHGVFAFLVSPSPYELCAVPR
smiles,measurement,setting,value
COc1ccc2[nH]cc(CCNc3nc(-c4c(C)noc4C)nc4ccccc34)c2c1,Potency,[1],> 2.29 µM (inactive)
same,"activity change, negative = inhibition",[2],-24.6% (inactive)
same,Potency,[3],> 46 µM (inactive)
same,Potency,[4],> 46 µM (inactive)
same,Potency,[5],inactive
same,Potency,[6],inactive
same,Potency,[7],inactive
Cn1cc(C2=C(c3cn(CCCN)c4ccccc34)C(=O)NC2=O)c2ccccc21,Potency,[8],inactive
Oc1c(Br)cc(Br)cc1CNC1CCC(O)CC1 (centres undefined),Potency,[8],inactive
Fc1ccc(N2CCN(c3nc4ccccc4c4nc(-c5ccccc5)nn34)CC2)cc1,Potency,[8],inactive
CCc1ccc(Nc2c(F)c(F)cc(F)c2F)c(CC(=O)O)c1,Potency,[8],inactive
C=C(NC(=O)C(=C)NC(=O)c1csc(C2=N[C@H]3c4csc(n4)[C@H]4NC(=O)c5csc(n5)[C@H]([C@@](C)(O)[C@@H](C)O)NC(=O)[C@H]5CSC(=N5)C(=CC)NC(=O)[C@H]([C@@H](C)O)NC(=O)c5csc(n5)[C@]3(CC2)NC(=O)[C@H](C)NC(=O)C(=C)NC(=O)[C@H](C)NC(=O)[C@H](C(C)CC)N[C@@H]2C=Cc3c([C@H](C)O)cc(nc3[C@H]2O)C(=O)O[C@@H]4C)n1)C(N)=O (some centres undefined),Potency,[8],inactive
CCc1nc2c(sc3nc4c(cc32)COC(C)(C)C4)c(=O)n1Cc1ccco1,Potency,[8],inactive
Cc1cc(-c2nc3ncccc3o2)ccc1NC(=O)COc1ccc(C(C)(C)C)cc1,Potency,[8],inactive
CC(C)(C)c1ccc(S(=O)(=O)Nc2ccc(-n3ccnc3)cc2)cc1,Potency,[8],inactive
C[C@]12C=CC(=O)C=C1CC[C@@H]1[C@@H]2[C@@H](O)C[C@@]2(C)[C@H]1CC[C@]2(O)C(=O)COC(=O)c1cccc(S(=O)(=O)O)c1,Potency,[8],inactive
Cc1ccc2nc(NC(=O)CSc3nc4c(c(=O)n3C)SC(C)C4)sc2c1 (centres undefined),Potency,[8],inactive
CN(C)c1ccc(-c2cncnc2NCCc2cnc[nH]2)cc1,"activity change, negative = inhibition",[2],-28.6% (inactive)
same,Potency,[9],1.26 µM (active)
same,"activity change, negative = inhibition",[10],-15.1% (inactive)
same,outcome,[11],inactive
same,Potency,[3],> 46 µM (inactive)
same,Potency,[4],> 46 µM (inactive)
same,Potency,[5],inactive
same,outcome,[12],inactive
same,Potency,[13],5.01 µM (active)
same,Potency,[14],0.0794 µM (active)
same,Potency,[6],inactive
same,Potency,[7],inactive
